Compounds with a hit are over-represented: about 1.3% of the library has one in this group of screens.
INS promoter inh – inhibitors of insulin promoter-driven GFP, primary screen, imaging, TRM-6 cells (human fetal islet line), eGFP reporter, cell count; reporter expression induced with tamoxifen; inhibition, % at 2 µM; 130,000 tested, 0.9% active; AID 1273, 2008;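 active = inhibition above the mean plus 3 SD, with well images judged a real hit on visual review, cut at about 60% in these data, passing the limit was not always enough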
IL1B NFkB pot – enhancers of NFkB p65 translocation in HUVEC – imaging, IL-1B stimulus, high-content imaging, primary screen; HUVEC IL-1B NFkB p65 nuclear translocation imaging; activation, % at 2 µM; 94,000 tested, 0.3% active; AID 819, 2007;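 active = activation above 40%, about the mean plus 3 SD, also judged a hit on visual image review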;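 also: percent activation is computed from the nuclear over cytoplasmic p65 intensity ratio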
IL1B NFkB inh – inhibitors of IL-1B driven NFkB p65 nuclear import, primary screen, imaging, HUVEC, IL-1B stimulus, high-content imaging | HUVEC IL-1B NFkB p65 nuclear translocation imaging | inhibition, % at 2 µM | 94,000 tested, 0.43% active | AID 796, 2007;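 active = inhibition above about 30% together with a positive call from visual inspection of the well image, limit read from the data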;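 also: nuclear over cytoplasmic p65 intensity ratio measured by imaging; 0% = IL-1B stimulated DMSO wells and 100% = unstimulated DMSO wells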
HUVEC tox IL1B – cytotoxicity in IL-1B stimulated HUVEC, primary screen, cytotoxicity control for IL-1B NFkB translocation project, imaging, Hoechst nuclear count, IL-1B stimulus | HUVEC cell count loss | cell count reduction, % at 2 µM | 94,000 tested, 0.41% active | AID 845, 2007;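 active = cell count reduction more than 3 SD above the screen-wide mean, cut at about 70% in these data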;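 also: normalized per plate to untreated control cells as the no-loss baseline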
Active calls of the source: *; / = no result given.

SMILES | INS promoter inh | IL1B NFkB pot | IL1B NFkB inh | HUVEC tox IL1B
CCOc1cc(-c2nc(C)c(C(C)=O)n2O)ccc1OCC(=O)Nc1ccccc1 | 67 | / | / | /
C/C=C/COc1nc2c(c(=O)n(C)c(=O)n2C)n1C | -51 | 11 | -11 | -26
O=C(NC1CCCCC1)c1ccc(CNc2ccccc2)o1 | / | -34 | 34* | 86*
O=C(O)C1CCCCN1S(=O)(=O)c1ccccc1 (stereo unspecified) | -10 | -6 | 6 | 0
Cc1ccc(C(=O)N2CCOCC2)cc1Cl | -54 | -9 | 9 | -24
C=CCc1c(C)[nH]c2ccc(C)cc2c1=O | 13 | 6 | -6 | -16
O=S(=O)(c1ccc(Cl)cc1)N1c2ccccc2Oc2nc3ccccc3nc21 | 10 | -97 | 97* | 86*
CCCOc1cccc(C(=O)Nc2cccnc2)c1 | / | 40* | -40 | -19
CC(/C=N/Nc1nnc2c(n1)[nH]c1ccccc12)=C\c1ccco1 | / | 65* | -65 | 4
O=C(c1ccco1)N1CCN(CCCCOc2ccc(F)cc2)CC1 | -14 | / | / | /
Cc1ccc(S(=O)(=O)Cn2nnnc2C(c2ccccc2)N2CCN(c3ccccc3)CC2)cc1 (stereo unspecified) | -12 | -57 | 57* | 23
COc1ccc2cc(C(=O)OC(C)C)sc(=O)c2c1OC | 71* | 19 | -19 | -24
COc1ccccc1NC=C1C(=O)OC(C)(C)OC1=O | / | -91 | 91* | -1
CC(=O)Nc1sc(N/N=C\c2ccco2)nc1-c1cccs1 | -15 | / | / | /
COc1ccc2c(C(=O)CN3CCN(CCO)CC3)c[nH]c2c1 | / | 6 | -6 | -8
COc1ccc(-c2n[nH]c3c2C(c2ccc(OC)c(OC)c2)N(c2ccccc2)C3=O)cc1 (stereo unspecified) | 69* | 6 | -6 | -2
O=C(NCc1cccnc1)c1ccc(NC(=O)c2ccco2)cc1 | 79* | 6 | -6 | 2
N/C(=N\OS(=O)(=O)c1ccc(Br)cc1)c1ccncc1 | -3 | -35 | 35* | -19
Cc1ccc(NC(=S)NCC2CCCO2)cc1C (stereo unspecified) | 60 | -11 | 11 | 91*
C=CCn1cc(C(C)=O)c(=O)[nH]c1=O | 18 | / | / | /
Cc1cccc2c1[nH]c1nc(N/N=C\c3ccco3)nnc12 | -11 | 0 | 0 | -25
COc1ccc2c(c1)c(C(=O)N/N=C/c1ccc(OC)c(OC)c1)c(C)n2C | -2 | / | / | /
COC(=O)C1=C(C)N=C2SC(C#N)=C(N)N2C1c1cccc(OC)c1 (stereo unspecified) | 100* | 15 | -15 | -10
CCN(CC)c1nc2ccccc2[nH]1 | 72* | 4 | -4 | -25
Cc1ccc(N2CC(O)=C(c3ccccc3)C2=N)cc1 | 73* | / | / | /
SMILES | INS promoter inh | IL1B NFkB pot | IL1B NFkB inh | HUVEC tox IL1B
Nc1nc(CN2CCCCCC2)nc(Nc2ccccc2)n1 | 89* | 8 | -8 | -10
O=C(c1ccco1)n1nc(-c2ccccc2)nc1SCc1ccccc1 | 23 | 2 | -2 | 12
COc1ccc([N+](=O)[O-])cc1N(CC(=O)N1CCOCC1)S(C)(=O)=O | -60 | / | / | /
O=C(Nc1nc2ccccc2s1)C1CC(=O)N(c2ccc(Cl)cc2)C1 (stereo unspecified) | -25 | 4 | -4 | -4
COc1cc(NC(=S)N2CCCCC2C)cc(OC)c1OC (stereo unspecified) | -18 | / | / | /
c1ccc(-c2noc(-c3ccncc3)n2)nc1 | -61 | 25 | -25 | -36
Cc1ccc(-n2c(=O)[nH]cc(C(=O)Nc3ccc4c(c3)OCCO4)c2=O)cc1C | 86* | -1 | 1 | -5
c1ccc(OCCOCCSc2ncccn2)cc1 | 81* | 35 | -35 | 0
CC1=NN(c2ccccc2)C(=O)C1=C(C)C | 11 | / | / | /
Cc1c(NS(=O)(=O)c2cccc(C(=O)NCc3ccncc3)c2)c(=O)n(-c2ccccc2)n1C | 27 | 42* | -42 | 8
COc1ccccc1CNC(=O)CCCc1ccccc1 | 8 | / | / | /
CCOc1ccc(OCCN2CCCCC2)cc1 | 62* | / | / | /
O=C(Nc1nnc(Cc2ccccc2)s1)c1ccco1 | -4 | 13 | -13 | 1
O=C(COC(=O)c1cnccn1)NCc1ccccc1 | 37 | 2 | -2 | -1
Nc1ccc2nc(SCC(=O)N3CCOCC3)sc2c1 | 80* | / | / | /
COc1ccc(NC(=O)COC(=O)CCCN2C(=O)c3ccccc3C2=O)cc1Cl | -8 | / | / | /
COc1c(S(=O)(=O)N2CCN(c3ccc(F)cc3)CC2)ccc(Cl)c1Cl | 74* | -5 | 5 | 15

From PubChem BioAssay
